# Screening data from PubChem BioAssay.
# Only some compounds are listed: those with a hit (about 2.3% of all), similar ones and a draw of the others.
# KLK7 zymogen act = proKLK7 (human) activation, primary screen; P49862; purified proKLK7, EDANS-DABCYL substrate fluorescence; 100% is mature enzyme control, 0% vehicle; activation, % at 7 µM; 370,000 tested, 0.9% active; AID 652039;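 active = activation above the mean of all tested compounds plus 3 SD, computed per campaign excluding outliers beyond control limits, cut at about 13% in these data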
# Target sequence (P49862 whole entry, looked up): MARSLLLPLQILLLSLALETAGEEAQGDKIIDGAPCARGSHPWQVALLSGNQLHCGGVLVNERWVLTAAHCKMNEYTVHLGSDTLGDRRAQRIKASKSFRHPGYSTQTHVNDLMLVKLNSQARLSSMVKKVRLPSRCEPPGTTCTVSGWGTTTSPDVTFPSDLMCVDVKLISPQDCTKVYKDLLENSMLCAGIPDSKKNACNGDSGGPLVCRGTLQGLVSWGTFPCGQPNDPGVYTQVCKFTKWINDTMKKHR
# ADAM17 inh = ADAM17 inhibition, QFRET primary screen. AID 720648. inhibition, % at 6.95 µM. 370,000 tested, 0.83% active. recombinant ADAM17, EDANS/DABCYL FRET peptide cleavage;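 active = inhibition above the mean of compounds lying between control limits plus 3 SD, set per campaign, cut at about 8.5% in these data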;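 also: 0% = DMSO-only wells as the low control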
# V-ATPase pHluor = yeast V-ATPase proton transport regulation by pHLuorin. S. cerevisiae, pHLuorin cytosolic pH fluorescence. response, % at 10 µM. 350,000 tested, 0.37% active. AID 504577; in the data active = response mostly above about 7.3%, no sharp cut-off; inactive = mostly below about 5.4%; also: actives read high
# ADAM10 inh = ADAM10 inhibition, QFRET primary screen; O14672; recombinant ADAM10, EDANS/DABCYL FRET peptide cleavage, 3 h; inhibition, % at 7 µM; 370,000 tested, 0.62% active;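 active = inhibition above a per-campaign cutoff equal to the mean of compounds falling between control-based bounds plus 3 SD, cut at about 20% in these data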;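 also: 0% = DMSO wells while the 100% control is not disclosed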
# KLK7 act conf = proKLK7 activation, confirmation; shares compounds with KLK7 zymogen act; purified proKLK7, EDANS-DABCYL substrate fluorescence; scaled: vehicle 0, mature enzyme 100; activation, % at 7 µM; 3,200 tested, 68% active;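 active = activation, as change over the incubation, above the mean of all tested compounds plus 3 SD, cut at about 13% in these data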
# EDANS interfere = optically interferes with EDANS-DABCYL signal, flagging KLK7 hits. EDANS-DABCYL substrate fluorescence interference, no enzyme, 4 h; solvent 0%, active enzyme control 100%. AID 686952. activation, % at 7 µM. shares compounds with KLK7 zymogen act. 3,200 tested, 80% active;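 active = activation above the all-compound mean plus 3 SD, ignoring values outside control-based bounds, cut at about 4.8% in these data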;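 also: value is the 4 h activation minus the activation read at time zero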
# Numbers without * were called inactive; i = inactive; nt = not tested or not shown.
SMILES,KLK7 zymogen act,ADAM17 inh,V-ATPase pHluor,ADAM10 inh,KLK7 act conf,EDANS interfere
COc1ccc2cc3cc(C(=O)NCCCN4CCOCC4)oc3nc2c1,49*,i,3,i,64*,69*
Cc1nc2nc(-c3ccccc3)cn2nc1C,64*,i,9,i,70*,72*
Cc1cc(NS(=O)(=O)c2ccc(NC(=O)CSc3nnc(-c4ccco4)n3-c3ccc(Cl)cc3)cc2)nc(C)n1,0,-1,nt,-5,nt,nt
CN(C)c1ccc(/C=C/c2cccc[n+]2[O-])cc1,32*,3,-2,3,216*,236*
O=C1N2CCc3ccccc3C2CS(=O)(=O)N1CCc1ccccc1 (stereo unspecified),1,-2,nt,5,nt,nt
C[C@H](NC(=O)c1nc[nH]c1C(=O)N1CCN(c2ccccc2)CC1)C(=O)OCc1ccccc1,0,2,-1,4,nt,nt
Nc1ccc(-c2nc3cc(N)ccc3o2)cc1,55*,-274,-2,i,65*,75*
CC(=O)c1cccc(NC(=O)CSc2n[nH]c(=O)n2C2CC2)c1,52*,-1,3,-1,-1,1
O=C(NCC1([N+](=O)[O-])CN(C(=O)c2ccccc2)CN(C(=O)c2ccccc2)C1)c1ccccc1,1,-2,1,1,nt,nt
Nc1nc2cc3c(cc2cc1C(=O)NCc1cccnc1)OCO3,18*,i,nt,i,30*,36*
CC(C)CC1C(=O)N(Cc2cn(CCC3OCCCO3)nn2)CCS(=O)(=O)N1Cc1ccc(-c2ccc(Cl)cc2)cc1 (stereo unspecified),0,2,-2,-17,nt,nt
CN(C(=O)CCc1cn(C)c2ccccc12)c1ccc(Oc2cccnc2)cc1,0,0,nt,3,nt,nt
Cc1nc(Cl)c2c(n1)NC1=C(O2)C(=O)CCC1,22*,-48,-8,-137,18*,22*
Cc1c(C)c2c(OCC(=O)O)cc3c(c2oc1=O)CCC(C)(C)O3,33*,i,0,i,61*,73*
O=C(NC1CCCCN(Cc2ccc(Cl)cc2)C1=O)c1ccc2ccccc2c1 (stereo unspecified),1,4,nt,14,nt,nt
CN(C)CCNc1oc(/C=C/c2ccccc2)nc1C#N,98*,i,0,i,66*,69*
O=C(Nc1ccc2c(c1)OCCO2)C(c1ccnc2ccccc12)N1CCN(c2ccc(F)cc2)CC1 (stereo unspecified),0,5,nt,12,nt,nt
COc1ccc(N2C3=C(C(=O)CC(C)(C)C3)C(c3ccccc3OC)C3=C2CC(C)(C)CC3=O)cc1,22*,-176,0,-493,-27,-21
COc1ccc(NS(=O)(=O)c2cc(NC(=O)c3ccccc3F)ccc2N2CCCC2)cc1,0,8,-1,16,nt,nt
CC(=O)Nc1ccc(S(=O)(=O)NCC2CCN(C(=O)C(=O)c3cc4ccccc4o3)CC2)cc1,0,-2,nt,-6,nt,nt
Cc1ccc2nc3c(cc(C(=O)NCCc4ccccc4)c(=N)n3CCCN3CCOCC3)c(=O)n2c1,17*,-425,1,i,-2,-2
COC(=O)COc1cc(OCC(=O)OC)c2c(C)c(Cl)c(=O)oc2c1,192*,-339,0,i,304*,277*
OCCN1CN(c2ccccc2)C(=S)N(c2ccccc2)C1,0,-6,nt,-10,nt,nt
CCOc1ccc(C(=O)Nc2ccc3nc(N4CCN(CC)CC4)cc(C)c3c2)cc1,38*,-3,-9,2,217*,192*
COCCN(CCOC)Cc1c(O)ccc2c3c(c(=O)oc12)CCC3,61*,i,-6,i,70*,74*
SMILES,KLK7 zymogen act,ADAM17 inh,V-ATPase pHluor,ADAM10 inh,KLK7 act conf,EDANS interfere
C=CCCC1CN(Cc2ccc(OC)cc2)S(=O)(=O)c2c(cccc2N2CCCCC2)O1 (stereo unspecified),0,-1,nt,-21,nt,nt
Cc1cc(N2CCN(C)CC2)nc2ccc(NC(=O)c3ccc4c(c3)OCO4)cc12,19*,-1,-1,-7,7,6.9*
C[C@H](O)[C@@H]1C(=O)N2CCc3c([nH]c4c(-c5ccccc5)cccc34)[C@@H]2C[C@@H]1N(C)C(=O)/C=C/c1ccccc1,-2,-43,nt,-146,nt,nt
CCN(CC)C(=O)[C@H]1C[C@H](CC(=O)NCCCn2ccnc2)C(=O)N2CCc3c([nH]c4cc(-c5ccco5)ccc34)[C@]12C,95*,-58,1,-209,69*,74*
O=C(OCCCN1CCC2(CCCCC2)C1=O)c1ccccc1,0,-1,nt,-9,nt,nt
N#Cc1c(N2CCCCC2)nc(N)c2c(N)nc3c(c12)CC(CCl)O3 (stereo unspecified),14*,-181,3,i,-149,-159
Cc1ccc2c(c1)N(CCCC(=O)N(C)Cc1ccc(F)cc1)C(=O)CO2,0,0,nt,0,nt,nt
COc1cc(C2Nc3ccc4ccccc4c3C3=C2C(=O)CC(C)(C)C3)ccc1OCC(=O)O (stereo unspecified),16*,i,-1,i,-60,-54
O=C(Nc1ccc(F)cc1)OCc1cn(Cc2ccccc2C(F)(F)F)nn1,0,7,nt,7,nt,nt
O=C(NCc1ccco1)c1cnn2c1NC(c1ccccc1)CC2C(F)(F)F (stereo unspecified),0,0,2,6,nt,nt
O=C(NC1CCCC1)[C@@H]1CCCN1C(=O)[C@@H](NC(=O)N1CCOCC1)C1CCCCC1,0,-5,nt,-15,nt,nt
O=C(Cc1noc2ccccc12)Nc1ccc(Cl)cc1,0,1,0,-2,nt,nt
O=C(Nc1ccc(-c2nc3ccccc3[nH]2)cc1)c1cccc(N2C(=O)CCC2=O)c1,127*,-203,4,i,167*,171*
O=Cc1c(Cl)nc2ccccn2c1=O,42*,-17,-1,-43,22*,20*
CCN(CC)C(=O)[C@H]1C[C@H](CC(=O)NCc2ccco2)C(=O)N2CCc3c([nH]c4cc(-c5ccco5)ccc34)[C@]12C,112*,-147,1,i,44*,51*
Nn1c(SCC(=O)N2CCOCC2)nnc1-c1cc(-c2ccc(Cl)cc2)n[nH]1,0,-4,nt,-2,nt,nt
N#Cc1ccc(OCC(=O)N[C@@H](Cc2ccccc2)c2nc3ccccc3[nH]2)cc1,0,1,nt,4,nt,nt
Cc1ccc(-c2cc(C(=O)N3CC(C)OC(C)C3)c3ccccc3n2)o1 (stereo unspecified),46*,i,5,i,65*,66*
Cc1[nH]nc2c1C(c1ccc(F)cc1)N(Cc1ccccc1)C2=O (stereo unspecified),0,1,nt,4,nt,nt
Cc1cc(C)nc(SCC(=O)c2ccc(O)c(O)c2)n1,0,2,-4,6,nt,nt
O=C(O)c1cc2ccc3ccccc3c2oc1=O,31*,i,-2,i,79*,82*
COc1cc2c(cc1OC)CN(C(=O)CN1CCN(S(=O)(=O)c3ccccc3Br)CC1)CC2,30*,-57,-1,-190,1,0
O=C(/C=C\c1ccccc1)Nc1nccs1,17*,2,-2,3,5,2
O=C(N[C@@H](Cc1cccnc1)C(=O)N1CCC[C@H]1C(=O)NC1CCCC1)c1cccs1,0,-4,nt,-14,nt,nt
COc1ccc(-c2c(NC(=O)C(C)C)n(C)c3ccccc3c2=O)cc1,16*,-143,2,-438,18*,20*
COC(=O)c1cc2c(c3c4cc(OC)ccc4n(S(=O)(=O)c4ccc(F)cc4)c13)C(=O)N(Cc1ccccc1)C2,-3,-2,nt,-21,nt,nt
